Experimental findings from PubChem BioAssay (Tox21) are described below.

Structures are written as SMILES. A number with no mark means an inactive call. Records with an inconclusive call do not appear. Activity calls are given as the source filed them. Unless noted, the call rests on the fitted dose curve; in most records, active means well fitted curve in the direction sought with a large enough effect in the repeat runs; inconclusive means weak or mixed curves; inactive means no such curve, though single readings can be large; an effect the other way counts as inactive or inconclusive.

Assay [1] can be described thus: A CellTox Green Cytotoxicity Assay to monitor cytotoxicity in HepG2 cells - 0 hour (AID 1224882). Further: nearly all actives have a fitted effect of over 35% in size. In outline: (§1)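 Cells and non-lytic dye reagent are dispensed together (600 HepG2 cells/well) and incubated 5 h before DMSO compound transfer. Kinetic fluorescence is then recorded in the same wells during 40 h at 37 C.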
The nature of assay [2]: A CellTox Green Cytotoxicity Assay to monitor cytotoxicity in HepG2 cells - 32 hour (AID 1224883). Further: nearly all actives have a fitted effect of over 50% in size. Further: potency means the concentration at half of the fitted maximal effect. In outline: as §1
A short description of assay [3]: A CellTox Green Cytotoxicity Assay to monitor cytotoxicity in HEK293 cells - 8 hour (AID 1224884). Further: nearly all actives have a fitted effect of over 35% in size. In outline:
(§2)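 Cells (HEK293, 600/well) and dye reagent are dispensed together. After 5 h at 37 C, 23 nL compound is pinned in. Plates stay at 37 C for 40 h with fluorescence read at 0h, 8h, 16h, 24h, 32h and 40h.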

Assay [4] can be described thus: qHTS RealTime-Glo MT Cell Viability Assay in HepG2 cells - 16 hour (AID 1224885). Further: nearly all actives have a fitted effect of over 50% in size. In outline:
(§3)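 Viability was tracked continuously by NanoLuc luminescence from prosubstrate reduced by living HepG2 cells, at successive time points over 40 h of compound exposure. Cells with reagent were preincubated 5 h at 37 °C before compound addition.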
In general terms: Quantitative high-throughput screening tests each substance at several concentrations.

Assay [5] in a line: qHTS RealTime-Glo MT Cell Viability Assay in HEK293 cells - 24 hour (AID 1224886). Further: nearly all actives have a fitted effect of over 50% in size. Further: potency means the concentration at half of the fitted maximal effect. The gist of the method:
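Viability tracked continuously by luminescence as live cells reduce a prosubstrate for NanoLuc; HEK293 cells preincubated 5 h, compound-treated at 37 C, and read at 0, 8, 16, 24, 32 and 40 h.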

Assay [6] in a line: qHTS RealTime-Glo MT Cell Viability Assay in HEK293 cells - 8 hour (AID 1224887). Further: top concentration of the series differs between compounds; nearly all actives have a fitted effect of over 50% in size. The gist of the method:
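Real-time viability in HEK293: signal arises when living cells convert a prosubstrate for NanoLuc in the medium, so luminescence tracks viable cell number. Compound (23 nL, DMSO) added 5 h post-seeding; kinetic reads at 0–40 h, 37 C.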

Assay [7] in a line: A CellTox Green Cytotoxicity Assay to monitor cytotoxicity in HEK293 cells - 16 hour (AID 1224888). Further: nearly all actives have a fitted effect of over 35% in size. In outline: as §2
The nature of assay [8]: qHTS RealTime-Glo MT Cell Viability Assay in HepG2 cells - 0 hour (AID 1224889). Further: nearly all actives have a fitted effect of over 50% in size. The gist of the method:
as §3

Assay [9] in a line: A CellTox Green Cytotoxicity Assay to monitor cytotoxicity in HepG2 cells - 8 hour (AID 1224890). Further: nearly all actives have a fitted effect of over 45% in size. The gist of the method:
as §1

The nature of assay [10]: qHTS assay to identify small molecule phospholipidosis (PLD) inducers (AID 1259344; active means well fitted curve in the direction sought with a large enough effect; an effect the other way counts as inactive or inconclusive). In outline: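 Phospholipid accumulation was scored by imaging: fixed, Hoechst-counterstained HepG2 cells stained with LipidTOX Red after 24 h compound exposure at 37 C. Read-outs were pit count and pit intensity per well or per cell, with amiodarone and DMSO controls.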
Assay [11] in a line: qHTS assay to identify small molecule HDAC inhibitors (AID 1259364). Further: potency means the concentration at half of the fitted maximal effect.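 Further: wild-type HCT-116 cells with endogenous class I/II HDAC activity; nearly all actives have a fitted effect of over 45% in size.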 In outline:
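Cells (HCT-116, wild type) are seeded at 1,500 per well, incubated overnight, treated with compound in DMSO for 2 hr, then developed with HDAC-Glo I/II reagent for 30 min at room temperature.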

Assay [12] is described as follows: qHTS assay to identify small molecule HDAC inhibitors - cell viability counter screen (AID 1259365). In outline: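 HCT-116 wild-type, overnight attachment; 2hr drug exposure, 37C; CellTiter-Glo luminescent ATP readout after 30min RT.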
Assay [13] can be described thus: qHTS assay to identify small molecule antagonists of the sonic hedgehog signaling (Shh) pathway - cell viability counter screen (AID 1259367). Further: nearly all actives have a fitted effect of over 55% in size. The gist of the method: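 Viability was read by CellTiter-Fluor fluorescence in the same wells, reagent added 23 hr into compound treatment and incubated 1 hr at 37C. The 3T3 Gli1-Luc reporter cells (2,000/well) received conditioned medium after compound and ran 24 hr.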

Assay [14] can be described thus: qHTS assay to identify small molecule agonists of the sonic hedgehog signaling (Shh) pathway (AID 1259368; calls by dose curve;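 further: NIH/3T3-derived 3T3Gli1-Luc cells carrying a stable Gli1-driven firefly luciferase reporter; series mostly up to about 92 µM; nearly all actives have a fitted effect of over 15% in size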). The gist of the method: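 Cells of a mouse NIH/3T3 clone stably expressing luciferase under the Gli1 transcriptional response element are exposed to test chemicals for 24 hr at 37 C. Pathway activation is detected as a rise in luminescence.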
Assay [15] is described as follows: qHTS assay to identify small molecule antagonists of the estrogen receptor alpha (ER-alpha) signaling pathway using the BG1 cell line in the presence of 0.1 nM 17-beta-estradiol - cell viability counter screen (AID 1259241). Further: nearly all actives have a fitted effect of over 40% in size. In outline:
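Following 5 days in phenol red-free medium with charcoal-stripped serum, VM7Luc4E2 cells received test compounds alongside 0.1 nM 17beta-estradiol (final) at 37C for 22 hr. Live cells were then quantified via protease-substrate fluorescence.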

Assay [16] can be described thus: qHTS assay to identify small molecule antagonists of the androgen receptor (AR) signaling pathway using the MDA cell line in the presence of 0.5 nM R1881 - cell viability counter screen (AID 1259242). Further: nearly all actives have a fitted effect of over 45% in size. In outline: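 Steps: plate MDA-kb2 cells, rest 5 hr at 37C without CO2; pin in compounds in DMSO; add R1881 to 0.5 nM final; incubate 16 hr; add CellTiter-Fluor, 30 min; read fluorescence.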

Assay [17] can be described thus: qHTS assay to identify small molecule agonists of the sonic hedgehog signaling (Shh) pathway - cell viability counter screen (AID 1259366). Further: nearly all actives have a fitted effect of over 50% in size. In outline:
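Compounds in DMSO were pin-transferred onto 3T3 Gli1-Luc cells that had settled 4hr; plates then stood 24hr at 37C and 5% CO2. One hour before the end, CellTiter-Fluor was added and fluorescence recorded.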

The nature of assay [18]: qHTS assay to identify small molecule antagonists of the sonic hedgehog signaling (Shh) pathway (AID 1259369; calls by dose curve; further: nearly all actives have a fitted effect of over 45% in size). In outline:
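Cells are plated and held 4hr at 37 C, compounds (DMSO) are pinned in, conditioned medium is added to stimulate the pathway, and after 24hr luciferase reagent is added for 30min before luminescence is read.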

For assay [19], the target named is Estrogen receptor (Homo sapiens) (UniProt P03372). Description: qHTS assay to identify small molecule antagonists of the estrogen receptor alpha (ER-alpha) signaling pathway using the BG1 cell line in the presence of 0.1 nM 17-beta-estradiol (AID 1259244). Further: nearly all actives have a fitted effect of over 50% in size. Further: potency means the concentration at half of the fitted maximal effect. The gist of the method: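 Antagonist mode: compounds in DMSO are pinned onto VM7Luc4E2 reporter cells, 0.1 nM final 17beta-estradiol is added, and after 22 h at 37C luciferase luminescence is measured with ONE-Glo.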
Chain of Estrogen receptor (Homo sapiens) (P03372 whole entry, looked up): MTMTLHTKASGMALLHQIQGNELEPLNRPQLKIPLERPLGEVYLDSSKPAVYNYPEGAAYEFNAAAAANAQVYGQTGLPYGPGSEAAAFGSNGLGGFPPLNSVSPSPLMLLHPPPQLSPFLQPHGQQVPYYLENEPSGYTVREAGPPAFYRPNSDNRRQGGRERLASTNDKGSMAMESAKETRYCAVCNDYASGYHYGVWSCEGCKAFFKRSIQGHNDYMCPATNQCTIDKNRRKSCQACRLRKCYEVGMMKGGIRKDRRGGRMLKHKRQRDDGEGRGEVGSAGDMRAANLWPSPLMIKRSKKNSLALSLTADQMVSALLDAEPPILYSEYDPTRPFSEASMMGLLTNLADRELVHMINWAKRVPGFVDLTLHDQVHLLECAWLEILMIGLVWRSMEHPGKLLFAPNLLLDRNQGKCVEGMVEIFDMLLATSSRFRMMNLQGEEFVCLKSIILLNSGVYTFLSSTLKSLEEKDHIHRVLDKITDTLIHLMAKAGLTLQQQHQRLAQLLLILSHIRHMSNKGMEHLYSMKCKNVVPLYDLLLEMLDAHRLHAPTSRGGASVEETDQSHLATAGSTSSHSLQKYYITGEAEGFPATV

As for `Cc1ccc(O)c([C@H](CCN(C(C)C)C(C)C)c2ccccc2)c1`, the Potency entry in assay [1], in assay [3], in [4], in assay [5], in assay [6] and in [7] was “inactive” in each case. The Potency entry in [8], in assay [9], in assay [10], in assay [11] and in assay [13] was “inactive” each time. In addition, the Potency in assay [2] was 21.3 µM (active). Besides, the compound was classed as inactive in [12] and in assay [14].
As to `CCOc1ccc(NC(=O)CC(C)=O)cc1`, the Potency entry in assay [1], in [2], in assay [3], in assay [4], in assay [5] and in [6] was “inactive” each time. Further, the Potency result in assay [7], in assay [8], in assay [9], in assay [15], in [16] and in assay [17] was “inactive” each time. In assay [18], the Potency result is “inactive”. Moreover, the outcome in assay [12] and in [14] was inactive.
As for `CCCC(C)C`, the Potency result in assay [1], in assay [2], in [3], in assay [4], in [6] and in assay [7] was “inactive” each time. For the same compound, the Potency result in assay [8], in assay [9], in [15], in [16], in assay [19] and in assay [11] was “inactive” throughout. The Potency result in [17], in assay [13] and in [18] was “inactive” each time. The result in assay [12] and in assay [14] was inactive.
On to `Oc1ccc(O)c2c(O)cccc12`, for which the Potency entry in assay [1], in assay [2], in assay [3], in assay [4], in assay [5] and in assay [7] was “inactive” throughout. Further, the Potency entry in assay [8], in assay [9], in assay [16], in assay [19], in assay [11] and in assay [17] was “inactive” each time. For the same compound, the Potency entry in assay [13] and in [18] was “inactive” throughout. Also, the compound was called inactive in [12] and in assay [14].
As for `COCCCCCCCCOCCC[Si](C)(O[Si](C)(C)C)O[Si](C)(C)C`, the Potency entry in [1], in assay [3], in assay [4], in assay [6], in assay [7] and in assay [8] was “inactive” throughout. Further, the Potency entry in [9], in [11], in assay [17] and in [18] was “inactive” each time. Further, the Potency in assay [2] is 21.9 µM (active); in [5], 2.45 µM (active); in assay [19] it was 17.2 µM (active). In addition, the outcome in assay [12] and in assay [14] was inactive.
As to `O=C(/C=C/c1ccc(O)c(O)c1)O[C@@H]1C[C@](O)(C(=O)O)C[C@@H](O)[C@H]1O`, the Potency result in assay [1], in [2], in [3], in assay [4], in [5] and in assay [6] was “inactive” each time. Besides, the Potency entry in [7], in assay [8], in assay [9], in assay [15], in assay [16] and in assay [11] was “inactive” throughout. The Potency entry in assay [17], in assay [13] and in assay [18] was “inactive” throughout. In addition, the call in assay [12] and in assay [14] was inactive.
Take `CCCCCCOC(=O)CCC`: the Potency entry in [1], in assay [2], in assay [3], in [4], in assay [5] and in [6] was “inactive” throughout. The Potency result in assay [7], in [8], in [9], in assay [16], in [11] and in assay [17] was “inactive” each time. The Potency entry in [13] and in [18] was “inactive” each time. The outcome in [12] and in [14] was inactive.
For `Nc1ccc(C(=O)Nc2ccccc2N)cc1`, the Potency result in [1], in [3], in assay [4], in [6], in [7] and in assay [8] was “inactive” each time. Besides, the Potency entry in assay [9], in [15], in [16], in assay [19], in assay [10] and in assay [17] was “inactive” throughout. The Potency entry in [13] and in [18] was “inactive” each time. Also, the Potency is 7.56 µM (active) in assay [2] and 2.98 µM (active) in assay [11]. In addition, the compound was classed as inactive in assay [12] and in [14].
